A selection: hits, their analogues and other compounds. The true share with any hit is near 3.1%.
EPAC2 ant val: Validation qHTS for antagonist of cAMP-regulated guanine nucleotide exchange factor 4 (EPAC2) | Rap guanine nucleotide exchange factor 4 (Homo sapiens), Q8WZA2 | EPAC2 Rap1B BODIPY-GDP exchange, fluorescence | Potency, µM (titrated, usually from 112 µM), for the others: at the top dose activity, negative = inhibition, usual class: inhibitors | actives 1.7% (n = 16,000) | AID 1645886, 2021;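 further: 100% = activation by cAMP agonist control; nearly all actives have a fitted effect of over 40% in size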
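Normalized against a 6.5 mM cAMP agonist control, compounds were tested on 100 nM EPAC2 exchanging Rap1B-bound BODIPY-GDP (250 nM) for 50 uM GDP. Fluorescence drop (ex 480, em 540 nm) was tracked at room temperature over 30 min at 5-min intervals.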
EPAC1 agonist: Validation qHTS for agonist of cAMP-regulated guanine nucleotide exchange factor 3 (EPAC1); Rap guanine nucleotide exchange factor 3 (Homo sapiens), O95398; EPAC1 Rap1b BODIPY-GDP exchange, fluorescence; Potency, µM, without a hit: max response, positive = active, hits mostly activators; actives 1% (n = 16,000); further: nearly all actives have a fitted effect of over 70% in size
* marks the source's active call; other numbers are inactive results; i = inactive; u = inconclusive; ! = not active in a repeat. The call rests on the fitted dose curve; in most records, active means well fitted curve in the direction sought with a large enough effect; inconclusive means small, poorly fitted or top-dose-only effect, or another doubt; inactive means no such curve, though single readings can be large; an effect the other way counts as inactive or inconclusive. Unless noted, on the % scale 0 is the no-effect control and ±100 the full control effect; potency means the concentration at half of the fitted maximal effect.

SMILES	EPAC2 ant val	EPAC1 agonist
Cc1nn(C)cc1CNc1nc(C)c(-c2ccn(CC3COc4ccccc4O3)n2)s1 (stereo not drawn)	u	1%
COC(=O)[C@@]1(C)CCC[C@@]2(C)c3ccc(O)c(C(C)C)c3CCC21 (stereo partly drawn)	u	-38%
NC(=NCCCCCCN=C(N)/N=C(\N)Nc1ccc(Cl)cc1)/N=C(\N)Nc1ccc(Cl)cc1	79µM*!	-13%
CC[C@@]1([C@@H]2O[C@@H]([C@H]3O[C@@](O)(CO)[C@H](C)C[C@@H]3C)C[C@@H]2C)CC[C@H]([C@]2(C)CC[C@]3(C[C@H](O)[C@@H](C)[C@@H]([C@@H](C)[C@@H](OC)[C@H](C)C(=O)O)O3)O2)O1 (stereo in doubt)	-12%	-29%
CC(C)c1c(C(=O)NC(c2cccnc2)C(F)(F)F)cnn1-c1nccc(-c2cccs2)n1 (stereo not drawn)	u	4%
C#CCN1C(C)=C(C(=O)OC)C(c2cccc([N+](=O)[O-])c2)C(C(=O)OCC)=C1C (stereo not drawn)	45µM*	10%
Nc1c(N=Nc2ccc(-c3ccc(N=Nc4cc(S(=O)(=O)O)c5ccccc5c4N)cc3)cc2)cc(S(=O)(=O)O)c2ccccc12	40µM*	-6%
C=C[C@]1(C)C[C@@H](OC(=O)CSCCN(CC)CC)[C@]2(C)[C@H](C)CC[C@]3(CCC(=O)[C@H]32)[C@@H](C)[C@@H]1O	1%	-26%
CO[C@@H]1[C@@H](OC)[C@H](C)[C@@](O)(CC(=O)O)O[C@H]1[C@H](C)[C@H]1O[C@@]2(CC[C@@](C)([C@H]3CC[C@@](C)([C@@H]4O[C@@H]([C@H]5O[C@](C)(O)[C@H](C)C[C@@H]5C)C[C@@H]4OC4C[C@H](OC)[C@@H](OC)[C@H](C)O4)O3)O2)C[C@H](O)[C@H]1C (stereo partly drawn)	5%	-53%
COc1cc(C)c(C(=O)Oc2cc(C)c(C(=O)O)c(O)c2C)c(OC)c1C	50µM*	-128%
COc1ccc(CNc2ccnc(-c3cccc(C#N)c3)n2)c(OC)c1	-51%	112µM*
CC1(COc2ccc(C[C@H]3SC(=O)NC3=O)cc2)CCCCC1	u	-14%
CCC(CN)CC(C)CCNCC(O)CNCC(C)CC(CC)CN (stereo not drawn)	15%	0%
CN1CCN(c2ncc3nc(-c4cn(C)c5ccccc45)c(=O)n(CCC#N)c3n2)CC1	90%	112µM*
COc1cccc(CN2CCCC(c3nc(-c4ccncc4)ncc3-c3ccccc3)C2)c1O (stereo not drawn)	-27%	8%
Cc1ccc(C(=O)Nc2cnn(-c3ccc(C(=O)N(C)Cc4n[nH]c5c4CCCC5)cc3)c2)c(C)c1	-12%	21%
CC(C)(C)c1ccc(CN2CCN(C(c3ccccc3)c3ccc(Cl)cc3)CC2)cc1 (stereo not drawn)	-20%	4%
CO[C@H]1C=CO[C@@]2(C)Oc3c(C)c(O)c4c(O)c(c(/C=N/N5CCN(C6CCCC6)CC5)c(O)c4c3C2=O)NC(=O)/C(C)=C\C=C[C@H](C)[C@H](O)[C@@H](C)[C@@H](O)[C@@H](C)[C@H](OC(C)=O)[C@@H]1C	u	-94%
COc1ccc(C(=O)N2CCC3(CCCN(c4ccncc4)C3)CC2)cc1	-25%	6%
COc1ccc(-n2c(=O)c(-c3ccc(Cl)cc3)nc3cnc(N(C)C)nc32)cc1	13%	100µM*
COc1ccccc1CCNc1ncnc2sc(C(=O)N3CCCC3)c(C)c12	-26%	6%
Cc1nc2ccccn2c(=O)c1CCN1CCC(C(=O)c2ccc(F)cc2)CC1	-9%	1%
COc1ccc(CNc2ncncc2-c2cccnc2)c(OC)c1	-32%	8%
CCOC(=O)N1CCN(Cc2ccc3c(c2)CN(C(=O)c2cc(-c4ccccc4)on2)CCO3)CC1	-17%	7%
CC(C)=CCc1c(O)cc(O)c2c1O[C@H](c1ccccc1)CC2=O	50µM*	u
SMILES	EPAC2 ant val	EPAC1 agonist
CCCCCCCCCCCCCCCC[N+](C)(C)Cc1ccccc1	79µM*	-43%
CO[C@@H]1[C@@H](O[C@@H]2O[C@H](C)[C@@H](O[C@H]3C[C@@](C)(O)[C@@H](O)[C@H](C)O3)[C@H](N(C)C)[C@H]2O)[C@@H](CC=O)C[C@@H](C)[C@@H](O[C@@H]2CC[C@H](N(C)C)[C@@H](C)O2)/C=C/C=C/C[C@@H](C)OC(=O)C[C@H]1OC(C)=O	42%	10%
COc1ccc(-c2nc3cc(F)ccc3cc2CN(C(=O)c2cccc(OC)c2)C2CC2)cc1	1%	-1%
CN1CCN(CCCN2c3ccccc3Sc3ccccc32)CC1	3%	9%
O=c1c(O)c(-c2cccc(O)c2)oc2ccccc12	-16%	-10%
CCCCCCCC[N+](C)(C)CCCCCCCC	4%	20%
COC(=O)C1=C(C)NC(C)=C(C(=O)OCC(C)C)C1c1ccccc1[N+](=O)[O-] (stereo not drawn)	u	-72%
O=S(c1cc(Cl)cc(Cl)c1O)c1cc(Cl)cc(Cl)c1O	u	-3%
COc1ccc(C(=O)N2CCCC(c3nc(SCc4ccccn4)ncc3C)C2)cc1F (stereo not drawn)	u	-17%
CS(=O)(=O)c1ccc(-c2cc(Br)sc2-c2ccc(F)cc2)cc1	40µM*	22%
CC(C)C(NC(=O)c1ccoc1)c1nnc2n1CCN(Cc1ccc3c(c1)Cc1ccccc1-3)CC2 (stereo not drawn)	u	22%
C1=Cc2ccccc2/C1=C/c1ccc(/C=C2\C=Cc3ccccc32)cc1	17%	u
Cc1cc(C(=O)NCc2nc(-c3cccc(NC(=O)c4cc(C)oc4C)c3)oc2C)nc(C)n1	-16%	4%
COc1cccc(Nc2ncc3nc(-c4cc(F)cc(F)c4)c(=O)n(C4CC4)c3n2)c1	-6%	100µM*
COC(=O)N1CCC2(CCCN(c3cccc(-c4ccccc4)c3)C2)CC1	-25%	112µM*
CC[C@@H](C)[C@H](N)C(=O)O	7%	-24%
C[C@@H]1CCC(=O)N(CC[C@H](Oc2ccccc2)c2ccccc2)CC1	79µM*	-19%
Cc1cccc2cc(CNCCCN3CCCC3=O)c(N3CCN4CCCC4C3)nc12 (stereo not drawn)	-27%	13%
CN[C@@H]1[C@@H](O)[C@@H](O[C@@H]2[C@@H](O)[C@H](O[C@H]3O[C@H](CN)[C@@H](O)[C@H](O)[C@H]3O)[C@@H](N)C[C@H]2NC(=O)C(O)CN)OC[C@]1(C)O (stereo partly drawn)	-1%	5%
O=C(c1ccncc1)N1CCC2(CC1)CN(c1cccc(-c3ccccc3)c1)C2	-41%	u
Cc1cc(CC(C)CC(C)(C)C)n(O)c(=O)c1 (stereo not drawn) (tested in a mixture with another compound)	u	-66%
COCCn1c(=O)c(CCc2ccccc2)nc2cnc(Nc3ccccc3)nc21	-12%	-21%
Oc1ccc(/C=C/c2cc(O)cc(O)c2)cc1	50µM*!	u
CN1CCN(c2ncc3nc(-c4cccs4)c(=O)n(CCc4ccccc4)c3n2)CC1	46%	112µM*
COc1cc([C@@H]2c3cc4c(cc3C(O[C@@H]3O[C@@H]5COC(c6cccs6)O[C@H]5[C@H](O)[C@H]3O)C3COC(=O)[C@@H]32)OCO4)cc(OC)c1O (stereo partly drawn)	-12%	u
CCn1ccnc1CC1COc2ccccc2O1 (stereo not drawn)	35µM*!	-4%

Screening results: PubChem BioAssay, National Center for Advancing Translational Sciences (NCATS)
